About 4,100 (2.2%) of roughly 190,000 compounds were called active. The list comes from a sample in which actives are over-represented; it also holds similar structures and randomly drawn compounds. Values without a mark were called inactive.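 How the source made its calls: active means thallium flux slope and its plate-corrected score both differing from the plate sample mean at a set confidence after two filtering rounds, in either direction; inactive means the rest.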
What follows are compounds tested against Solute carrier family 12 member 5 (Homo sapiens) (UniProt Q9H2X9) (assay: modulation of human KCC2 ion transport – cell-based, HEK293 KCC2, FluoZin-2 fluorescence, MLSMR, primary screen (AID 1456;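 further: slope of fluorescence scaled to starting intensity during 10 to 20 s after thallium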)). Conditions: KCC2 cells, thallium flux FluoZin-2 fluorescence; at 10 µM.
Sequence of Solute carrier family 12 member 5 (Homo sapiens) (Q9H2X9 whole entry, looked up): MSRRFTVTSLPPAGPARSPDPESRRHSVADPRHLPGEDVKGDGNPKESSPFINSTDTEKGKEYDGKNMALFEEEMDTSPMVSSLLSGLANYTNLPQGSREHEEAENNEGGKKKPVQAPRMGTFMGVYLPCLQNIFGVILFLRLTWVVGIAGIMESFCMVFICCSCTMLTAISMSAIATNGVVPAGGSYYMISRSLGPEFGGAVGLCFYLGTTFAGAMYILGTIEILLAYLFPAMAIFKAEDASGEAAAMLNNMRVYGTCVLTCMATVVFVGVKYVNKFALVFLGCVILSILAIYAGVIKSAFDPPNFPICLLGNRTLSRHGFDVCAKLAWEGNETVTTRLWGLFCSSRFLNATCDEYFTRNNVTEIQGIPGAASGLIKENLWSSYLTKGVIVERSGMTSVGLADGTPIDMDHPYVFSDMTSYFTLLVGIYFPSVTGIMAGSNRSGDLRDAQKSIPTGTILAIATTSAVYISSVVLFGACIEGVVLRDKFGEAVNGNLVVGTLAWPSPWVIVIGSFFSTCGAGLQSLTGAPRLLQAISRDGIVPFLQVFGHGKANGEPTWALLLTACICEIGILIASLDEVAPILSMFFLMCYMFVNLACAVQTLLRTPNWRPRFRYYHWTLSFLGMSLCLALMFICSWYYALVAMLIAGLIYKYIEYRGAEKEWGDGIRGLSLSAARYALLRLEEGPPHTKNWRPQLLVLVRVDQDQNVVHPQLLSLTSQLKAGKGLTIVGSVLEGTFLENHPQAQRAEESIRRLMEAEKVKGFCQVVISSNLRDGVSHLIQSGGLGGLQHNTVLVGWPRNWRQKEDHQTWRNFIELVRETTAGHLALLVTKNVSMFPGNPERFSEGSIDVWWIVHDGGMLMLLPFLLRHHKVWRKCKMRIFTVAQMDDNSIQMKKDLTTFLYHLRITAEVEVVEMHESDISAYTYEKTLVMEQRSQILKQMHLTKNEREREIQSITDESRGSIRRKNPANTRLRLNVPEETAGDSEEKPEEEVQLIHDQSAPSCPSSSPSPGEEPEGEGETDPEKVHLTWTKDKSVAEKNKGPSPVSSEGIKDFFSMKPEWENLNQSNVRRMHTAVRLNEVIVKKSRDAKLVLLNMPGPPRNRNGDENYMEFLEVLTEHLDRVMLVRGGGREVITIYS

Structure (SMILES) | B-score of Tl+ flux slope (higher = more flux/activation; lower = inhibition)
COc1ccc(OCc2cccc(C(=O)N3CCCC3)c2)cc1 | 0.115
CCN(CCNC(=O)C1=C(C)C(=O)OC12CCC(C)CC2)c1ccccc1 (stereo unspecified) | 0.78
CCOC(=O)c1cnc(COc2ccccc2Cl)[nH]c1=O | 1.26
Cc1ccc(Cn2c(SCC(=O)N/N=C/c3ccccc3OCC(=O)O)nc3ccccc32)cc1 | 1.95
O=C1CSC(=S)N1/N=C/c1ccc(O)c([N+](=O)[O-])c1 | 0.571
CCC(C)[C@@H](C(=O)N1CCNCC1)n1cc(CCCCN)nn1 (stereo partly specified) | 0.0703
Nc1cccc(S(=O)(=O)Nc2ccc(SC(F)F)cc2)c1 | -0.199
O=C(Nc1nc2ccc([N+](=O)[O-])cc2s1)c1ccncc1 | 0.253
O=C(NC(=S)N1CCN(Cc2ccccc2)CC1)c1ccccc1 | 26.6 (active)
O=C(CC1C(=O)NCCN1Cc1ccc(-c2ccccc2)cc1)NCC1CCOCC1 (stereo unspecified) | 0.966
N=c1c2c3c(sc2ncn1N)CCCC3 | 1.3
CC(C)CN(CC(C)C)CC(O)CN(c1ccccc1)S(=O)(=O)c1ccccc1[N+](=O)[O-] (stereo unspecified) | -2.39
COC(=O)c1ccccc1N=Nc1c(C)[nH][nH]c1=O | 0.855
Cc1ccc(/C=N\n2c(-c3ccccc3)n[nH]c2=S)s1 | 5.99 (active)
COC(=O)N(NC(=O)C(O)(C(C)C)C(C)C)c1ccccc1 | -1.84
COc1ccc(-c2cn(-c3ccc(OC)cc3)c(=S)[nH]2)cc1 | 8.53 (active)
Cc1cc(N)n(-c2ccc(S(=O)(=O)N3CCCC3)cc2[N+](=O)[O-])n1 | -0.0325
Cc1cc(C(=O)CSc2nc(N)cc(=O)[nH]2)c(C)n1Cc1ccco1 | -0.287
Nc1nnnn1CC(=O)N/N=C/c1ccc(-c2cccc(Cl)c2)o1 | -0.38
COC(=O)c1sccc1NC(=O)CC1C(=O)NCCN1C(=O)Nc1ccc(F)cc1F (stereo unspecified) | -0.52
N#C/C(=C\N1CCOCC1)S(=O)(=O)c1ccc(Cl)cc1 | -0.211

Structure (SMILES) | B-score of Tl+ flux slope (higher = more flux/activation; lower = inhibition)
Cc1noc(C)c1C(=O)OCC(=O)N1CCN(S(=O)(=O)c2ccc3ccccc3c2)CC1 | -0.121
CCc1ccc(Nc2nnc(SCC(=O)c3ccc4c(c3)NC(=O)CO4)s2)cc1 | -5.32 (active)
O=C(CNCc1ccco1)Nc1cc(S(=O)(=O)N2CCOCC2)ccc1N1CCCC1 | -0.873
O=C(NN1C(=O)C2C(C1=O)C1C=CC2C12CC2)c1ccccc1Cl (stereo unspecified) | 0.716
COc1cccc(C(=O)n2ccc(-c3cccs3)n2)c1 | 0.604
CC(C)C1Nc2c(C(=O)O)cccc2C(Nc2ccccc2C(=O)O)C1(C)C (stereo unspecified) | -7.13 (active)
Cc1cc(=O)[nH]c2nnnn12 | 0.843
CC(Nc1nc(N2CCOCC2)nc2ccccc12)c1ccccc1 (stereo unspecified) | -0.0767
c1ccc2[nH]c(-c3nc4ccccc4[nH]3)nc2c1 | 0.179
O=C(NCC(c1cccs1)N1CCOCC1)c1cc(-c2ccccn2)nc2ccccc12 (stereo unspecified) | -0.17
CC(C)(C)c1ccc(C(=O)NCC(=O)OCN2C(=O)c3ccccc3C2=O)cc1 | 2.84 (active)
O=[N+]([O-])C(=c1ccc2c(c1)N1C3=C(CCCC3)CC3CCCCC31N=2)[N+](=O)[O-] (stereo unspecified) | -0.0507
c1ccc(C2c3[nH]c4ccccc4c3CCN2Cc2cccn2-c2cccnc2)nc1 (stereo unspecified) | -1.15
Cc1cccc(C)c1NC1=NC(=S)N(c2ccc(N(C)C)cc2)C1(C)C | 4.28 (active)
S=C(NCCc1ccccc1)N1CCn2cccc2C1c1ccncc1 (stereo unspecified) | -2.41
Cc1cc(C(=O)NNC(=S)Nc2ccccc2C)cs1 | 4.58 (active)
CCC(=O)NNc1cc(=O)c2c(=O)n(C)c(=O)n(C)c2[nH]1 | 1.26
COc1cc(OC)cc(C(=O)NCCSCc2ccco2)c1 | 2.23 (active)
Cc1nc(N)sc1N=Nc1c(C)n(C)n(-c2ccccc2)c1=O | 0.0239
Cc1ccc(C)c(SCc2nc3sc(C(=O)O)c(C)c3c(=O)[nH]2)c1 | 0.00809
Cn1cnc([N+](=O)[O-])c1Sc1n[nH]c(N)n1 | 0.197

Structure (SMILES) | B-score of Tl+ flux slope (higher = more flux/activation; lower = inhibition)
O=C(NN1C(=O)C2CCCCC2C1=O)c1ccco1 (stereo unspecified) | -1.74
Cc1cccc(NS(=O)(=O)c2ccc(C)c(C(N)=O)c2)c1 | 4.67 (active)
Cc1ccc(C)c2c1cc(C)c1nnc(SCC(=O)Nc3cccc(C(=O)O)c3)n12 | 4.23
CCCCC(CC)CNC(=O)CCCCn1c(=O)[nH]c2ccsc2c1=O (stereo unspecified) | -0.707
CCOc1ccc(NC(=O)C2CCCN(C(=O)Nc3ccccc3)C2)cc1 (stereo unspecified) | -0.0798
CCC(C)NC(=O)CN(C1CCCCC1)S(C)(=O)=O (stereo unspecified) | 0.0328
O=C(N/N=C/c1ccc(Br)o1)c1cncc(Br)c1 | 7.4 (active)
O=C(NCc1ccco1)C1CCCN(S(=O)(=O)c2ccccc2)C1 (stereo unspecified) | -0.4
O=C(NCCc1ccccc1)Oc1ccc(Cl)cc1 | -2.47
Cc1cccc(OCC(=O)NC(=S)Nc2ccccc2N2CCOCC2)c1 | 8.7 (active)
O=C(CSc1nnc(-c2c[nH]c3ccccc23)o1)c1ccccc1 | 0.154
Cc1c(NC(=O)c2cccnc2)c(=O)n(-c2ccccc2)n1C | 0.0888
O=C(Cc1c(F)cccc1Cl)Nc1ncc([N+](=O)[O-])s1 | -1.12
COc1ccc(OCC(=O)N2CCN(C(=O)COc3ccccc3)CC2)cc1 | -0.137
CN(CC(O)COc1ccc(S(=O)(=O)N2CCOCC2)cc1Cl)C1CCCCC1 (stereo unspecified) | 0.0176
COC(=O)c1cc(S(=O)(=O)N2CCC(C(N)=O)CC2)oc1C | 0.506
COc1cc(OC)c(OC)cc1/C=N/Nc1ncnc2c1[nH]c1ccc(C)cc12 | -1.07
CC(C)(C)c1ccc(CCC2OCC(CN3CCOCC3)O2)cc1 (stereo unspecified) | 0.742
COCCN1C2=C(COC(C)(C)C2)C(=S)NC1c1ccccc1 (stereo unspecified) | -0.146

Source: PubChem BioAssay AID1456 (Vanderbilt High Throughput Screening Facility, 2008)
